Assay [1] is described as follows: NCI Yeast Anticancer Drug Screen. Data for the rad50 strain (AID 155).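 Further: 0% = growth of vehicle-only cultures of the same strain.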 The note with it: S. cerevisiae rad50 strain growth inhibition; at 50.0 µM; active compounds read high. In outline: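 Genetically altered yeast (DNA repair pathway); compound treatment; growth inhibition vs vehicle ctrl.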
Assay [2] in a line: NCI Yeast Anticancer Drug Screen. Data for the mec2-1 strain (AID 157). The note with it: S. cerevisiae mec2-1 strain, at 50.0 µM, active compounds read high. In outline: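 Mutant yeast (mec2-1) grown with compound; growth inhibition relative to vehicle control reported.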
Assay [3] can be described thus: NCI Yeast Anticancer Drug Screen. Data for the sgs1 mgt1 strain (AID 161).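 Further: 0% = growth of cultures given vehicle only.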 As to conditions: S. cerevisiae sgs1 mgt1 strain, at 50.0 µM, active compounds read high. The gist of the method: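 Yeast cells carrying a defined DNA-repair defect were exposed to test compounds. Growth inhibition was measured relative to vehicle-treated controls.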
Assay [4] is described as follows: NCI Yeast Anticancer Drug Screen. Data for the cln2 rad14 strain (AID 165).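 Further: 0% = growth equal to vehicle treated cultures.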 As to conditions: S. cerevisiae cln2 rad14 strain, at 50.0 µM, active compounds read high. In outline: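 Readout is yeast growth inhibition versus vehicle-treated controls, using a strain with cln2 and rad14 alterations exposed to compound.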
Assay [5] is described as follows: NCI Yeast Anticancer Drug Screen. Data for the bub3 strain (AID 167). As to conditions: S. cerevisiae bub3 mutant strain, at 50.0 µM, active compounds read high. In outline: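 Yeast carrying a defined mutation is treated with each compound, and growth is compared with that of vehicle-exposed cells to give inhibition.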
The nature of assay [6]: NCI Yeast Anticancer Drug Screen. Data for the mlh1 rad18 strain (AID 175). The note with it: S. cerevisiae mlh1 rad18 strain growth inhibition; at 50.0 µM; active compounds read high. In outline:
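Genetically defined yeast (DNA repair-deficient) exposed to compounds; growth inhibition determined relative to vehicle.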

Data on 20 compounds can be found in PubChem BioAssay (NCI).

Compounds without any hit were thinned out: in the full panel of roughly 79,000, 15% have a hit. Values without a mark were called inactive. Calls of active or inactive are those of the source. No stated cut-off is given here; in the data, active means growth inhibition above about 70%; inactive means the rest.

Regarding `Cc1cc(Cl)ccc1NC(=O)C1C(=O)N(c2ccc(Cl)cc2C)C(=O)/C1=N\NC(N)=O` (stereo not given), the growth inhibition in assay [1] was 7.65%; in assay [2] it was -24.4%; in assay [3] it was 14.4%; in assay [4], 6.1%; in assay [5] it was -6.45%; in assay [6], 5.7%.
As for `CCN(CC)C(=O)C1CCNCC1`, the growth inhibition in assay [1] was -12.3%; in assay [2], -14.4%; in assay [3] it was -2%; in assay [4], -27.2%; in assay [5], 9.85%; in assay [6], -7.75%.
For `Clc1ccc(CSC2=NCCN2)cc1Cl`, the growth inhibition in assay [1] was -17%; in assay [2], -26.4%; in assay [3] it was -21.9%; in assay [4] it was -24.4%; in assay [5], -14%; in assay [6] it was 12.8%.
Consider `COC(=O)C1CC/C(=N\Nc2ccc([N+](=O)[O-])cc2[N+](=O)[O-])CC1C(=O)OC` (stereo not given), for which the growth inhibition is 10.2% in assay [1]; -5.75% in assay [2]; -8.75% in assay [3]; -1.65% in assay [4]; 5.2% in assay [5]; 19.6% in assay [6].
As for `CC1NC(=O)C2Cc3ccc(O)c(c3)Oc3cccc(c3)C(O)C(C(=O)N2C)N(C)C(=O)C(C)NC(=O)C(Cc2ccc(O)c(O)c2)N(C)C(=O)C(C)NC1=O` (stereo not given), the growth inhibition in assay [1] is 6.75%; in assay [2], -19.3%; in assay [3] it was 6.6%; in assay [4], 6.15%; in assay [5] it was 10.7%; in assay [6] it was 6.55%.
As to `COc1cc(OC)c(NC(=O)ON2C(=O)c3ccccc3C2=O)cc1Cl`, the growth inhibition was 8.2% in assay [1]; -1.75% in assay [2]; -2.3% in assay [3]; 11.8% in assay [4]; 0.5% in assay [5]; 24.6% in assay [6].
On to `CCCCN(C=O)c1ccccc1`, for which the growth inhibition in assay [1] was 3.15%; in assay [2], 9.65%; in assay [3], 2.95%; in assay [4], 7.15%; in assay [5], -8.45%; in assay [6], 27.9%.
Take `C[n+]1ccccc1CCC(=O)Nc1ccccc1`: the growth inhibition was -0.65% in assay [1]; 14.9% in assay [2]; 2.05% in assay [3]; 0.05% in assay [4]; 0.7% in assay [5]; -17.9% in assay [6].
Turning to `CCCCCC(CCCC)OC(=O)Nc1ccccc1` (stereo not given), the growth inhibition in assay [1] is -4.35%; in assay [2], 7.85%; in assay [3] it was 10%; in assay [4], -7%; in assay [5], -1.15%; in assay [6], 4.6%.
For the compound `COCCCNc1nc(N)c(C#N)c(C#N)c1C#N`, the growth inhibition in assay [1] was 4.3%; in assay [2], -6.15%; in assay [3] it was 2.85%; in assay [4], 3.45%; in assay [5] it was 19.3%; in assay [6], 22.2%.
Take `C/C=C/c1ccc2oc(-c3ccc(OC4OC(C)C(O)C(O)C4O)cc3)c(C)c2c1` (stereo not given): the growth inhibition is 98.9% (active) in assay [1]; 99% (active) in assay [2]; 99.2% (active) in assay [3]; 98.7% (active) in assay [4]; 98.5% (active) in assay [5]; 51.9% in assay [6].
Regarding `CC(=Nc1cc(Cl)cc(Cl)c1)c1ccncc1`, the growth inhibition in assay [1] is -25.1%; in assay [2], -21.2%; in assay [3], -31.4%; in assay [4], -5.05%; in assay [5], 16.4%; in assay [6], -49.8%.
As for `CC1=C(C(=O)Nc2cccc3c2C(=O)NC3=O)CC(C(=O)Nc2cccc3c2C(=O)NC3=O)=C(C)N1`, the growth inhibition in assay [1] is -51%; in assay [2], -18.6%; in assay [3], -6.15%; in assay [4] it was -25.8%; in assay [5] it was -10.9%; in assay [6], -25.8%.
With `Cc1cc(=O)n2c3c(cccc13)CCC2`, the growth inhibition in assay [1] was 26.3%; in assay [2], -1.5%; in assay [3] it was -3.15%; in assay [4], 7.15%; in assay [5], 3.9%; in assay [6] it was 11.9%.
`Cc1nn(C(=O)c2ccc(Cl)cc2)c2c1C(c1ccccc1)SC(N)=N2` (stereo not given): the growth inhibition is -18.6% in assay [1]; -38% in assay [2]; -5.15% in assay [3]; 6.2% in assay [4]; 18.4% in assay [5]; -3.5% in assay [6].
Regarding `Cc1ccc2c(c1)SCc1c-2[nH]c2ccccc12`, the growth inhibition in assay [1] is 93.2% (active); in assay [2] it was 95.3% (active); in assay [3] it was 95.3% (active); in assay [4], 88.9% (active); in assay [5] it was 91.8% (active); in assay [6], 92.8% (active).
As to `Cc1cccc(C)c1N1C(=O)C2c3[nH]c4ccccc4c3C3CCC(C(C)(C)C)CC3C2C1=O` (stereo not given), the growth inhibition was 37.7% in assay [1]; 11.4% in assay [2]; 28.2% in assay [3]; 1.8% in assay [4]; 3.4% in assay [5]; 18.1% in assay [6].
On to `O=C(OCc1ccc(Cl)cc1Cl)OCc1ccc(Cl)cc1Cl`, for which the growth inhibition in assay [1] is 7.55%; in assay [2], -0.9%; in assay [3] it was -3.7%; in assay [4] it was -31.7%; in assay [5], 19.2%; in assay [6], 37.4%.
As for `c1ccc(-c2cc3c(nn2)[nH]c2ccccc23)cc1`, the growth inhibition in assay [1] is 14.4%; in assay [2], -1.95%; in assay [3] it was -2.25%; in assay [4] it was -30.2%; in assay [5] it was -15.8%; in assay [6], 8.9%.
Consider `C[C@@]1(CO)O[C@H]1CCC#C[Si](C)(C)C`, for which the growth inhibition was -20.9% in assay [1]; -32.4% in assay [2]; -20.2% in assay [3]; 6.7% in assay [4]; -14.2% in assay [5]; 1.05% in assay [6].
